Results from PubChem BioAssay (Tox21).
Records with an inconclusive call do not appear. Where a call stands in place of a potency, no number is given. The source made the active and inactive calls. Unless noted, the call rests on the fitted dose curve; in most records, active means well fitted curve in the direction sought with a large enough effect in the repeat runs; inconclusive means weak or mixed curves; inactive means no such curve, though single readings can be large; an effect the other way counts as inactive or inconclusive.

How the values were obtained:
[1] = qHTS assay to test for compound auto fluorescence at 535 nm (green) in HEK293 cells (AID 720680)
[2] = qHTS assay to test for compound auto fluorescence at 460 nm (blue) in HEK293 cell free culture (AID 720681)
Procedure, shortened: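 Test compounds were pinned into cell-free culture medium (DMEM with 10% FBS) and fluorescence was read directly at Ex/Em 405/460 nm. Signals were expressed as fluorescence equivalents of triamterene, with DMSO vehicle as control.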

[3] = qHTS assay to test for compound auto fluorescence at 535 nm (green) in HEK293 cell free culture (AID 720682)
Procedure, shortened: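 Green-label autofluorescence (485 nm excitation, 535 nm emission) measured on compound added to cell-free culture medium (DMEM, 10% FBS). Output is expressed relative to fluorescein.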

[4] = qHTS assay to test for compound auto fluorescence at 590 nm (red) in HEK293 cell free culture (AID 720683)
Procedure, shortened: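 Tox21 10K library compounds were pinned into cell-free DMEM with 10% FBS and fluorescence was read at excitation 540 nm. Activity is expressed as Rose Bengal sodium equivalency.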

[5] = qHTS assay to test for compound auto fluorescence at 590 nm (red) in HepG2 cell free culture (AID 720684)
Procedure, shortened: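 Readout: intrinsic compound fluorescence at 590 nm emission after 540 nm excitation, scaled to Rose Bengal sodium. Matrix was cell-free MEM with 10% FBS; DMSO vehicle wells served as control.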

[6] = qHTS assay to test for compound auto fluorescence at 460 nm (blue) in HepG2 cell free culture (AID 720685)
Procedure, shortened: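 Cell-free plates of MEM plus 10% FBS received 23 nL compound or DMSO vehicle; blue-channel (405/460 nm) intensity scored against triamterene as reference fluorophore.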

[7] = qHTS assay to test for compound auto fluorescence at 535 nm (green) in HepG2 cell free culture (AID 720686)
[8] = qHTS assay to test for compound auto fluorescence at 460 nm (blue) in HepG2 cells (AID 720687)
Procedure, shortened: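 Cells (2,000/well in MEM with 10% FBS) attached overnight at 37 C, then were exposed to compound or DMSO for 1 hr at 37 C, 5% CO2. Fluorescence read at Ex/Em 405/460 nm, expressed as triamterene-equivalent signal.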

[9] = molecular target: Glucocorticoid receptor (Homo sapiens) (UniProt P04150); assay: qHTS assay to identify small molecule agonists of the glucocorticoid receptor (GR) signaling pathway (AID 720691; active means well fitted activation curve with a large enough effect in the signal ratio in the repeat runs, not every such curve was filed as active; the % refers to the signal ratio; further: potency means the concentration at half of the fitted maximal effect); details: GR-bla HeLa, beta-lactamase reporter ratio, 18 h; activation: at 62.4 µM (top of the series)
Procedure, shortened: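 Compounds in DMSO, alongside positive controls, were added to GR-bla HeLa reporter cells and incubated 18 h at 37 C; GRE-driven beta-lactamase was detected by fluorescence after 2 h with FRET substrate at room temperature.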

[10] = molecular target: Glucocorticoid receptor (Homo sapiens) (UniProt P04150); assay: qHTS assay to identify small molecule antagonists of the glucocorticoid receptor (GR) signaling pathway (AID 720692; active means well fitted inhibition curve with a large enough effect in the signal ratio in the repeat runs, not every such curve was filed as active; the % refers to the signal ratio)
Procedure, shortened: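 In a 1536-well cell format, compounds were added 4 h after seeding GR-bla HeLa cells, together with dexamethasone at 5 nM final; reporter activity was measured by FRET-substrate fluorescence following 18 h at 37 C.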

[11] = qHTS assay to identify small molecule antagonists of the glucocorticoid receptor (GR) signaling pathway - cell viability counter screen (AID 720693); further: nearly all actives have a fitted effect of over 55% in size
[12] = qHTS assay for identifying genotoxic compounds that show differential cytotoxicity against isogenic chicken DT40 cell lines with known DNA damage response pathways - Rev3 mutant cell line (AID 743014); further: nearly all actives have a fitted effect of over 55% in size; further: potency means the concentration at half of the fitted maximal effect
[13] = qHTS assay for identifying genotoxic compounds that show differential cytotoxicity against isogenic chicken DT40 cell lines with known DNA damage response pathways - Rad54/Ku70 mutant cell line (AID 743015); further: nearly all actives have a fitted effect of over 60% in size; further: potency means the concentration at half of the fitted maximal effect
[14] = qHTS assay to identify small molecule antagonists of the androgen receptor (AR) signaling pathway - cell viability counter screen (AID 743033; further: nearly all actives have a fitted effect of over 45% in size)
[15] = qHTS assay to identify small molecule antagonists of the androgen receptor (AR) signaling pathway using the MDA cell line - cell viability counter screen (AID 743041; further: nearly all actives have a fitted effect of over 45% in size; further: potency means the concentration at half of the fitted maximal effect)
Procedure, shortened: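 qHTS viability read-out; MDA-kb2 AR-luc; R1881-stimulated; 16 h exposure at 37C, 0% CO2; CellTiter-Fluor, 30 min; fluorescence intensity.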

[16] = qHTS assay for identifying genotoxic compounds that show differential cytotoxicity against isogenic chicken DT40 cell lines with known DNA damage response pathways - wild type cell line (AID 743012); further: nearly all actives have a fitted effect of over 60% in size; further: potency means the concentration at half of the fitted maximal effect
Procedure, shortened: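 Viability of DNA repair-proficient chicken DT40 cells was assessed by CellTiter-Glo luminescence following 40 h compound exposure at 37 C/5% CO2.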

[17] = molecular target: Androgen receptor (Homo sapiens) (UniProt P10275); assay: qHTS assay to identify small molecule antagonists of the androgen receptor (AR) signaling pathway (AID 743035; active means well fitted inhibition curve with a large enough effect in the signal ratio in the repeat runs, not every such curve was filed as active; the % refers to the signal ratio)
Procedure, shortened: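 Reporter HEK293 cells were exposed to compounds and R1881 overnight (16 h, 37C); beta-lactamase activity was then quantified by FRET fluorescence.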

[18] = molecular target: Androgen receptor (Homo sapiens) (UniProt P10275); assay: qHTS assay to identify small molecule agonists of the androgen receptor (AR) signaling pathway (AID 743036; active means well fitted activation curve with a large enough effect in the signal ratio in the repeat runs, with a control signal flat, not every such curve was filed as active; the % refers to the signal ratio)
Procedure, shortened: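 AR-UAS-bla HEK293 cells, plated 4 h before dosing, were treated with compound for 16 h at 37C. beta-Lactamase reporter read after 2 h with LiveBLAzer B/G FRET substrate at room temperature.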

[19] = molecular target: Androgen receptor (Homo sapiens) (UniProt P10275); assay: qHTS assay to identify small molecule agonists of the androgen receptor (AR) signaling pathway using the MDA cell line (AID 743040; further: nearly all actives have a fitted effect of over 20% in size; further: potency means the concentration at half of the fitted maximal effect)
Procedure, shortened: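 Agonist activity is measured as luciferase luminescence in human MDA-kb2 cells whose MMTV reporter responds to both AR and GR. Compounds in DMSO incubate 16 h at 37C, 0% CO2, and ONE-Glo is read after 30 min.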

[20] = molecular target: Androgen receptor (Homo sapiens) (UniProt P10275); assay: qHTS assay to identify small molecule antagonists of the androgen receptor (AR) signaling pathway using the MDA cell line (AID 743042; further: nearly all actives have a fitted effect of over 55% in size)
Procedure, shortened: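 MDA-kb2 cells (human breast carcinoma, stably carrying an MMTV-luciferase reporter responsive to AR and GR) were plated at 3,000 cells/well and preincubated 5 hr at 37C, then given compound plus R1881 agonist for 16 h. ONE-Glo luminescence was read.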

Glucocorticoid receptor (Homo sapiens), sequence (P04150 whole entry, looked up): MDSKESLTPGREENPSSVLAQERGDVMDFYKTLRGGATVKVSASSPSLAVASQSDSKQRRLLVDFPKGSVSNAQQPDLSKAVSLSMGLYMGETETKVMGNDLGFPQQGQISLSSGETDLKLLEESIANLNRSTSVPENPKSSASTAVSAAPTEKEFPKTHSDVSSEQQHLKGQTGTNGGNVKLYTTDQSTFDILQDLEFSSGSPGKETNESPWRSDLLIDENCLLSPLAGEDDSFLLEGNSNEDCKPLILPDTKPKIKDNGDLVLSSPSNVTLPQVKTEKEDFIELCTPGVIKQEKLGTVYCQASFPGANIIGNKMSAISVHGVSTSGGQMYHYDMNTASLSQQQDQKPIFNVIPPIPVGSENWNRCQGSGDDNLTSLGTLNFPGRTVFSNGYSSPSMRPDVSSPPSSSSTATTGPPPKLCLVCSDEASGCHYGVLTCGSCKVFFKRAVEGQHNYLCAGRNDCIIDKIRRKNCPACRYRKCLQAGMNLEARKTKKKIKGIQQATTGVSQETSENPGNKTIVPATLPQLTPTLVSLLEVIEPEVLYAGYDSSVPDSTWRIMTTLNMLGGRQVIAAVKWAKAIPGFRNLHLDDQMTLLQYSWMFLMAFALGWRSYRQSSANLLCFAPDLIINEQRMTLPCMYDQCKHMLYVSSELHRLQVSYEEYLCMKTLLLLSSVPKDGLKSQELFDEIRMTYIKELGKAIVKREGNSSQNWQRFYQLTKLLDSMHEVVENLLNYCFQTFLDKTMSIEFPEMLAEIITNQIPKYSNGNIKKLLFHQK
Androgen receptor (Homo sapiens), sequence (P10275 whole entry, looked up): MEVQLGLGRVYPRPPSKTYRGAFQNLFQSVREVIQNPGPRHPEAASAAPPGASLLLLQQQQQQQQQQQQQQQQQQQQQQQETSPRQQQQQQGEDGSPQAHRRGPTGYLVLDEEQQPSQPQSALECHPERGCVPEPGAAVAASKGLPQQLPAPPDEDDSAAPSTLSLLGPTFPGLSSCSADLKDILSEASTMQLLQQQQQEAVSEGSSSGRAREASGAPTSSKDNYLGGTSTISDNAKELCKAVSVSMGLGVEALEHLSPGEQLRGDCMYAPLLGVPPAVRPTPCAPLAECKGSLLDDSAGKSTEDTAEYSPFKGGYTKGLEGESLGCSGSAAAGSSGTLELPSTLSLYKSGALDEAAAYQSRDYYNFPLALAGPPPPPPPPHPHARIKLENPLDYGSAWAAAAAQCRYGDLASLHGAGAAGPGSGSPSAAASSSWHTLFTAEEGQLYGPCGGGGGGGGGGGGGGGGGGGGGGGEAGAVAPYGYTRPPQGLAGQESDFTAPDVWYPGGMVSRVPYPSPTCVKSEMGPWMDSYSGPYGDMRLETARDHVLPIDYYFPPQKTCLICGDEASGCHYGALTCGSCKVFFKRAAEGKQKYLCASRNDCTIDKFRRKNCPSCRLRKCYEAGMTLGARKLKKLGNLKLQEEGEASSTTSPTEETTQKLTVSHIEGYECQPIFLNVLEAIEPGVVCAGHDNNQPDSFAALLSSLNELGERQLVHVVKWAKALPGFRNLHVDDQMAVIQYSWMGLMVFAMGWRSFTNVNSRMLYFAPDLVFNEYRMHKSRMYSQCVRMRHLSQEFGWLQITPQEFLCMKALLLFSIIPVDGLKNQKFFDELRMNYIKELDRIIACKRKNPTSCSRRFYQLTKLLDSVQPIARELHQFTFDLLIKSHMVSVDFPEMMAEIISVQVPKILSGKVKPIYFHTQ

SMILES	outcome [1]	Potency [2]	outcome [3]	outcome [4]	outcome [5]	Potency [6]	Potency [7]	Potency [8]	Potency [9]	Potency [10]	Potency [11]	Potency [12]	Potency [13]	Potency [14]	Potency [15]	Potency [16]	Potency [17]	Potency [18]	Potency [19]	Potency [20]
NC(=O)[C@H]1O[C@@H](O)[C@H](O)[C@@H](O)[C@@H]1O	inactive	inactive	inactive	inactive	inactive	inactive	inactive	inactive	inactive	inactive	inactive	inactive	inactive	inactive	inactive	–	–	–	–	–
CCN1CCCC1CNC(=O)c1cc(S(=O)(=O)CC)ccc1OC (configuration not stated)	inactive	inactive	inactive	inactive	inactive	inactive	inactive	inactive	inactive	inactive	–	inactive	inactive	inactive	inactive	inactive	inactive	inactive	inactive	inactive
COc1cc2c(c(OC)c1OC)-c1c(cc3c(c1OC)OCO3)C[C@@H](C)[C@](C)(O)C2	inactive	inactive	inactive	inactive	inactive	inactive	inactive	inactive	inactive	inactive	inactive	inactive	–	inactive	inactive	–	–	–	–	–
CCN(CC)CCNC(=O)c1ccc(NS(C)(=O)=O)cc1	inactive	inactive	inactive	inactive	inactive	inactive	inactive	inactive	inactive	inactive	inactive	inactive	inactive	inactive	–	–	–	–	–	–
Nc1c(CC(=O)O)cccc1C(=O)c1ccccc1	inactive	inactive	inactive	inactive	inactive	inactive	inactive	inactive	inactive	inactive	–	inactive	inactive	inactive	inactive	inactive	inactive	–	inactive	inactive
O=C1c2ccccc2C(=O)C1c1ccc(F)cc1	inactive	inactive	inactive	inactive	inactive	inactive	inactive	inactive	inactive	inactive	inactive	–	inactive	inactive	inactive	inactive	inactive	inactive	inactive	inactive
CC(C)CCC[C@@H](C)[C@H]1CC[C@H]2[C@@H]3CC[C@@H]4C[C@H](O)CC[C@]4(C)[C@H]3CC[C@]12C	inactive	inactive	inactive	inactive	inactive	inactive	inactive	inactive	inactive	–	inactive	–	inactive	inactive	inactive	inactive	–	–	–	–
CC/C=C\C/C=C\C/C=C\C/C=C\C/C=C\C/C=C\CCC(=O)O	inactive	inactive	inactive	inactive	inactive	inactive	inactive	inactive	inactive	–	inactive	–	–	inactive	inactive	26.6 µM (active)	–	–	–	–
COc1ccc(/C=C/C(=O)Nc2ccccc2C(=O)O)cc1OC	inactive	inactive	inactive	inactive	inactive	inactive	inactive	inactive	inactive	–	inactive	–	–	inactive	inactive	inactive	–	–	inactive	inactive
CCOc1cc(CC(=O)N[C@@H](CC(C)C)c2ccccc2N2CCCCC2)ccc1C(=O)O	inactive	inactive	inactive	inactive	inactive	inactive	inactive	inactive	8.11 µM (active)	–	–	inactive	inactive	inactive	inactive	inactive	inactive	inactive	11.4 µM (active)	inactive
CC[C@H]1OC(=O)C[C@@H](O)[C@H](C)[C@@H](O[C@@H]2O[C@H](C)[C@@H](O)[C@H](N(C)C)[C@H]2O)[C@@H](CCN2C[C@H](C)C[C@H](C)C2)C[C@@H](C)C(=O)/C=C/C(C)=C/[C@@H]1CO[C@@H]1O[C@H](C)[C@@H](O)[C@@H](OC)[C@H]1OC	inactive	inactive	inactive	inactive	inactive	inactive	inactive	inactive	inactive	–	inactive	–	–	–	inactive	inactive	inactive	inactive	–	inactive
Cc1cn([C@H]2C[C@H](O)[C@@H](CO)O2)c(=O)[nH]c1=O	inactive	inactive	inactive	inactive	inactive	inactive	inactive	inactive	–	inactive	inactive	–	inactive	–	inactive	inactive	–	–	–	–
Cc1cc(N)c2ccccc2[n+]1CCCCCCCCCC[n+]1c(C)cc(N)c2ccccc21	inactive	inactive	inactive	inactive	inactive	inactive	inactive	inactive	inactive	–	inactive	2.54 µM (active)	2.85 µM (active)	–	7.49 µM (active)	2.54 µM (active)	–	–	–	–
CCN(CC)CCn1c(=O)c(Cc2ccc(OC)cc2)nc2ccccc21	inactive	inactive	inactive	inactive	inactive	inactive	inactive	inactive	inactive	inactive	–	29.8 µM (active)	–	inactive	inactive	26.6 µM (active)	inactive	inactive	inactive	inactive
O=C(O)c1ccc(NC2OC[C@@H](O)[C@H](O)[C@H]2O)cc1 (some centres not stated)	inactive	inactive	inactive	inactive	inactive	inactive	inactive	inactive	inactive	–	–	–	inactive	inactive	inactive	inactive	–	–	–	–
